Experimental data as given in PubChem BioAssay (Tox21).
Records with an inconclusive call do not appear. A call without a number means that no potency is given here. A number with no mark means an inactive call. Active and inactive are the calls of the source. Calls follow the shape of the dose curve; as a rule, active = well fitted inhibition curve with a large enough effect in the repeat runs; inconclusive = weak or mixed curves; inactive = flat fitted curve, though single readings scatter.

Test: qHTS assay to identify small molecule HDAC inhibitors (AID 1259364); also: nearly all actives have a fitted effect of over 45% in size; as to activity change, negative = inhibition: top concentration of the series differs between compounds
Conditions: HCT-116 HDAC-Glo I/II luminescence, 2 h; series mostly up to 92.4 µM
Text: U.S. Tox21 Program National Center for Advancing Translational Sciences [NCATS] NIH Chemical Genomics Center [NCGC] U.S. Environmental Protection Agency [EPA] National Institutes of Environmental Health Sciences [NIEHS] National Toxicology Program [NTP] U.S. Food and Drug Administration [FDA] Tox21 Assay Overview: Histone deacetylases (HDACs) are a group of epigenetic enzymes that regulate gene expression by histone deacetylation. HDACs are capable of introducing epigenetic modifications and such aberrations contribute to the onset and progression of several human diseases, thus making HDACs a popular therapeutic target. For identifying endogenous class I/II HDAC inhibitors a homogenous, luminogenic HDAC I/II cell based assay was used to measure the relative activity of class I and II HDACs from cells. Wild type HCT-116 cells were used to screen Tox21 libraries for identifying class I/II HDAC inhibitors.
Tox21 Assay Protocol Summary: HCT-116 cells were dispensed at 1,500 per well in 5uL of culture medium into white solid bottom 1536-well plates (Greiner Bio-One, Monroe, NC) using a Multidrop Combi (Thermo Scientific, Waltham, MA) dispenser. The assay plates were incubated at 37 C and 5% CO2 for an overnight, and then 23nL of compounds dissolved in DMSO and positive control were transferred using a Pintool station (Wako, San Diego, CA). The assay plates were incubated at 37C and 5% CO2 for 2hr. After compound treatment, 4uL of HDAC-Glo reagent (Promega Corporation, Madison, WI) was added to each well of the assay plates using Flying Reagent Dispenser (FRD, Aurora Discovery, San Diego, CA) and incubated the assay plates at room temperature for 30min. The luminescence signal was quantified using a ViewLux plate reader (Perkin Elmer, Shelton, CT).
Potency is read from the fitted curve at half-maximal effect.

Compound | Potency | activity change, negative = inhibition
C=C(C)C1CC=C(C)C(=O)C1 (stereo not given) | inactive | 
Cc1ccc(C(C)NC(=O)[C@@H](NC(=O)OC(C)C)C(C)C)cc1 (stereo not given in full) | inactive | 
COC(=O)c1cc(Cl)cc(Cl)c1 | inactive | 
CC(C)CCOC(=O)c1ccccc1 | inactive | 
Cn1nnc2c(C(N)=O)ncn2c1=O | inactive | 
COS(=O)(=O)O | inactive | 
CCCCSCCCC | inactive | 
C=CCOC(=O)CCCCCC | inactive | 
CN(C)CCN(C)CCO | inactive | 
O=C[O][Al]([O]C=O)[O]C=O | inactive | 
C=Cc1ccc(C(C)(C)C)cc1 | inactive | 
CC1(C)CC(OC(=O)CCCCCCCCC(=O)OC2CC(C)(C)NC(C)(C)C2)CC(C)(C)N1 |  | 6.2% [at 19 µM]
CCCCCCCCCOC(=O)c1ccccc1C(=O)OCCCCCCCCC | inactive | 
Cc1c(Cl)cccc1Cl | inactive | 
CN1CCOC(c2ccccc2)c2ccccc2C1 (stereo not given) | inactive | 
CCc1occc(=O)c1O | inactive | 
CC(=O)OC(C)=O | inactive | 
Cc1ccc2c(c1)C(=O)c1ccccc1C2=O | 1210 nM (active) | 
O=C(O)CNC(=O)CNC(=O)CNC(=O)CSC(=O)c1ccccc1 | inactive | 
CCOc1cccc(N)c1 | inactive | 

Compound | Potency | activity change, negative = inhibition
CCOC(=O)CC1(C)OCC(C)O1 (stereo not given) | inactive | 
CCCCOC(=O)C(C)O (stereo not given) | inactive | 
C=CCCCC | inactive | 
CC1=C(C(=O)O)N2C(=O)[C@@H](NC(=O)[C@H](N)C3=CCC=CC3)[C@H]2SC1 | inactive | 
N#Cc1ccccc1O | inactive | 
CN(C)CCOC(=O)C(c1ccccc1)C1(O)CCCC1 (stereo not given) | inactive | 
O=C(NCN1CCOCC1)c1cnccn1 | inactive | 
CC(=O)OCC(=O)Nc1cc(C#N)cc(NC(=O)COC(C)=O)c1Cl | inactive | 
O=C=NCC1CCCC(CN=C=O)C1 (stereo not given) | inactive | 
O=C1c2ccccc2C(=O)c2cc(Cl)ccc21 |  | -13.5% [at 8.39 µM]
C=CC/C=C/C | inactive | 
COCCc1ccccn1 | inactive | 
O=C(Cn1ccnc1[N+](=O)[O-])NCc1ccccc1 | inactive | 
O=C(O)CONC(=O)c1ccccc1 | inactive | 
OC[C@@H](O)C(O)[C@@H](O)CO (stereo not given in full) | inactive | 
CC(C)OC(=O)CCC(=O)OC(C)C | inactive | 
CCC(C)C(=O)OCCc1ccccc1 (stereo not given) | inactive | 
CCCCOCCOC(=O)COc1ccc(Cl)cc1Cl | inactive | 
CC(C)(CO)C(O)C(=O)NCCCO (stereo not given) | inactive | 
Cc1ccc(C(=O)O)cc1[N+](=O)[O-] | inactive | 
